Reference: PubChem BioAssay (NCI)
The panel holds about 79,000 compounds, 15% with a hit somewhere; the sample as a whole holds those more often. Values without a mark were called inactive. The source made the active and inactive calls. No stated cut-off is given here; in the data, active means growth inhibition above about 70%; inactive means the rest.

Test: NCI Yeast Anticancer Drug Screen. Data for the cln2 rad14 strain (AID 165);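 further: 0% = growth equal to vehicle treated cultures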
Conditions: S. cerevisiae cln2 rad14 strain, at 50.0 µM, hits give high values
Method in brief: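 Relative to vehicle controls, growth inhibition of compound-treated cln2 rad14 yeast was recorded.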

Q: Which growth inhibition does the source give for `CC(C)OC(=O)c1cccnc1` here?
A: -39%

Q: For `CC(C)=C1CCC/C1=N\Nc1ccc([N+](=O)[O-])cc1[N+](=O)[O-]`, which growth inhibition is on record?
A: -25.8%

Q: With `C1=Cc2ccccc2Nc2ccccc21` as the compound, how does the growth inhibition read?
A: 1.65%

Q: For `COc1ccc(/C=C(\CC(=O)c2ccc(Cl)cc2)C(=O)O)cc1`, which growth inhibition is on record?
A: -30.6%

Q: For `CC1(c2ccc(Cl)cc2)NC(=O)NC1=O` (stereo not given), which growth inhibition is on record?
A: -29.5%

Q: With `CC(=O)Oc1ccc([N+](=O)[O-])cc1` as the compound, how does the growth inhibition read?
A: -17.7%

Q: For `CC1(C)N=C(N)N=C(N)N1c1cccc(CSc2ccccc2)c1`, which growth inhibition is on record?
A: 7.2%

Q: With `O=Nc1ccc(Br)cc1` as the compound, how does the growth inhibition read?
A: 5.8%

Q: With `O=C(OC1CCc2ccccc2C1)c1ccc(N=Nc2ccccc2)cc1` (stereo not given) as the compound, how does the growth inhibition read?
A: -39.8%

Q: Which growth inhibition does the source give for `CN(/N=C/c1ccccc1)c1nnnn1-c1ccccc1` here?
A: 33%

Q: With `O=C(Nc1ccccn1)c1ccccc1` as the compound, how does the growth inhibition read?
A: 11.6%

Q: Which growth inhibition does the source give for `CCCCOC(=O)NC(=O)c1cc2cccc(OC)c2oc1=O` here?
A: 14.3%

Q: For `Cc1nnc2n(c1=O)CCN2C`, which growth inhibition is on record?
A: -4.4%

Q: With `Cc1ccc(N=C(C(=O)c2ccccc2)C(Nc2ccc(C)cc2)C(=O)c2ccccc2)cc1` (stereo not given) as the compound, how does the growth inhibition read?
A: 20.8%

Q: For `CCCCN(CCCC)CC(O)c1c2cccc(Cl)c2cc2c(Cl)cccc12` (stereo not given), which growth inhibition is on record?
A: 93.3% (active)

Q: With `CC(c1ccccc1)n1cnc2c(N(CCO)CCO)ncnc21` (stereo not given) as the compound, how does the growth inhibition read?
A: -4.05%

Q: Which growth inhibition does the source give for `CCOC1([N+](=O)[O-])c2ccccc2-c2nc3ccccc3cc21` (stereo not given) here?
A: 63.7%

Q: With `O=C(Nc1ccc(Br)cc1)C(=O)C(C(=O)c1ccc(Cl)c(Cl)c1)C1OC(=O)c2ccccc21` (stereo not given) as the compound, how does the growth inhibition read?
A: 64.5%

Q: For `Cc1ccc(-n2[nH]nc(C#N)c2=O)cc1`, which growth inhibition is on record?
A: -1.25%

Q: Which growth inhibition does the source give for `FC(F)(F)c1nnc(-c2ccccc2)nn1` here?
A: -36.6%

Q: Which growth inhibition does the source give for `C=CCOC(C)OCC=C` here?
A: -23.5%

Q: With `COc1ccc(COC(=O)NC2CCCCC2)cc1OC` as the compound, how does the growth inhibition read?
A: -9.95%

Test: NCI Yeast Anticancer Drug Screen. Data for the bub3 strain (AID 167)
Conditions: S. cerevisiae bub3 mutant strain, at 50.0 µM, hits give high values
Method in brief: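 Part of a panel of yeast mutants defective in DNA damage repair or cell cycle regulation. Each strain is grown with compound, and inhibition is calculated relative to solvent-treated cultures.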

Q: With `CC(O)C1CC1` (stereo not given) as the compound, how does the growth inhibition read?
A: -2.2%

Q: Which growth inhibition does the source give for `CCOC(=O)CCC(NC(=O)c1ccc(Nc2nc3ccccc3nc2C(=O)OCC)cc1)C(=O)OCC` (stereo not given) here?
A: 25.8%

Q: With `CC(C)C(=O)Nc1ccccc1-c1ccccc1` as the compound, how does the growth inhibition read?
A: 0.05%

Q: For `O=S(=O)(NCCNS(=O)(=O)c1ccccc1)c1ccccc1`, which growth inhibition is on record?
A: 1.55%

Q: For `Nc1cc(=S)nc(N)[nH]1`, which growth inhibition is on record?
A: 20.6%

Q: Which growth inhibition does the source give for `CC[N+](C)(CC)c1cccc(OC(=O)Nc2ccc(OC)cc2)c1` here?
A: 1.05%

Q: Which growth inhibition does the source give for `CC(=O)Nc1nc2nccn2c(=O)[nH]1` here?
A: -2.4%

Q: With `O=S1(=O)C=Cc2ccccc2CC1` as the compound, how does the growth inhibition read?
A: 0.9%

Q: For `C=CCOC(=O)/C=C\C(=O)OCC=C`, which growth inhibition is on record?
A: 9.1%

Q: Which growth inhibition does the source give for `COc1ccc(OC)c2cc3c(cc12)C(=O)c1ccccc1C3=O` here?
A: 94.6% (active)

Q: Which growth inhibition does the source give for `Nc1ccc(S(=O)(=O)CC(=O)N2CCOCC2)cc1` here?
A: 4.95%

Q: With `Cc1cc(N(CCC#N)CCC#N)ccc1/C=C(\N=[N+]=[N-])C(=O)NC(=O)COc1ccccc1` as the compound, how does the growth inhibition read?
A: -6.65%

Q: Which growth inhibition does the source give for `O=c1[nH]c2cc(Cl)ccc2nc1/C=C(\O)c1cccc2ccccc12` here?
A: 15.1%

Q: With `Cc1cccnc1Nc1ncccc1C` as the compound, how does the growth inhibition read?
A: 8.3%

Q: With `C[N+]([O-])=C(c1ccccc1)c1ccccc1` as the compound, how does the growth inhibition read?
A: -30.8%

Q: Which growth inhibition does the source give for `Cc1c(C2CCSc3ccccc3N2)sc2ccccc12` (stereo not given) here?
A: 4.65%

Q: For `CCOC(=O)c1[nH]c(Cc2[nH]c(Cc3[nH]c(C(=O)OCC)c(C)c3C(=O)OCC)c(C(=O)OCC)c2C)c(C(=O)OCC)c1C`, which growth inhibition is on record?
A: 24.7%

Q: Which growth inhibition does the source give for `Cc1ccc(-c2cc(=O)c3cc(C)c(C)c(C(=O)O)c3o2)cc1C` here?
A: 6.25%

Q: With `CC(C)OC(=O)c1cccnc1` as the compound, how does the growth inhibition read?
A: -1.35%

Q: Which growth inhibition does the source give for `CC(C)=C1CCC/C1=N\Nc1ccc([N+](=O)[O-])cc1[N+](=O)[O-]` here?
A: 4.6%

Q: For `C1=Cc2ccccc2Nc2ccccc21`, which growth inhibition is on record?
A: -11.9%

Q: Which growth inhibition does the source give for `COc1ccc(/C=C(\CC(=O)c2ccc(Cl)cc2)C(=O)O)cc1` here?
A: 1%

Q: With `CC1(c2ccc(Cl)cc2)NC(=O)NC1=O` (stereo not given) as the compound, how does the growth inhibition read?
A: 9.85%

Q: Which growth inhibition does the source give for `CC(=O)Oc1ccc([N+](=O)[O-])cc1` here?
A: -1%

Q: With `CC1(C)N=C(N)N=C(N)N1c1cccc(CSc2ccccc2)c1` as the compound, how does the growth inhibition read?
A: -18.1%

Q: With `O=Nc1ccc(Br)cc1` as the compound, how does the growth inhibition read?
A: 13.1%

Q: For `O=C(OC1CCc2ccccc2C1)c1ccc(N=Nc2ccccc2)cc1` (stereo not given), which growth inhibition is on record?
A: 5.95%

Q: For `CN(/N=C/c1ccccc1)c1nnnn1-c1ccccc1`, which growth inhibition is on record?
A: 0.6%
